Reference: PubChem BioAssay AID2202239 (National Center for Advancing Translational Sciences (NCATS), 2025)
The source made the active and inactive calls. The call rests on the fitted dose curve; in most records, active means well fitted inhibition curve with a large enough effect; inactive means flat fitted curve, though single readings scatter. Square brackets hold non-standard residues; d marks the D form. Peptide text beside a SMILES is read from it. Dolaproine = CO[C@@H]([C@@H]1CCCN1)[C@@H](C)C(=O)O; Dil = CC[C@H](C)[C@H](NC)[C@@H](CC(=O)O)OC; NMeV = CN[C@H](C(=O)O)C(C)C

Experiment: Identification of antibody-drug conjugate (ADC) payloads which are substrates of ATP-binding cassette drug efflux transporters: ABCB1-HeLa-KB-8-5-11 cell line with tariquidar
Conditions: KB-8-5-11 (P-gp) + tariquidar, viability, CellTiter-Glo, 48 h
From the text: Antibody-drug conjugates (ADCs) feature an antibody recognizing a specific protein joined to a potent toxic payload. Numerous antibody-drug conjugates have received FDA approval; however, clinical resistance arises. Resistance mechanisms include decreased expression or mutation of the antibody target, impaired payload release, or increased expression of ATP-binding cassette (ABC) efflux transporters associated with multidrug resistance. We therefore sought to characterize the interaction of ABC multidrug transporters with ADC payloads. We performed a high-throughput screen with 27 common ADC payloads using cells lines expressing ABC transporters P-glycoprotein (P-gp, encoded by ABCB1) or ABCG2 (encoded by ABCG2). Confirmatory assays were also performed using cells transfected to express P-gp, ABCG2, or MRP1 (encoded by ABCC1). Several commonly used ADC payloads were substrates of P-gp, including calicheamicin gamma1, monomethyl auristatin E, DM1, and DM4. All the pyrrolobenzodiazepines tested - SJG136, SGD-1882, SG2057, and SG3199 - were substrates of P-gp, ABCG2, and MRP1. […] These findings highlight the risk of transporter-mediated resistance with certain ADC payloads and underscore the importance of selecting payloads that evade ABC transporter recognition in future ADC development.
HEK-293 cells were transfected with empty vector (pcDNA) or vector containing the human ABCB1 (MDR-19), ABCG2 (R-5), or ABCC1 gene (MRP1) and were maintained in EMEM with 2 mg/mL G418 added to maintain transporter expression. The HeLa derivative KB-3-1 and the P-gp overexpressing KB-8-5-11 subline were maintained in DMEM; KB-8-5-11 additionally received 100 ng/mL colchicine. H460 parental cells were obtained from the Division of Cancer Treatment and Diagnosis Tumor Repository, National Cancer Institute at Frederick, MD and were cultured in RPMI. The ABCG2 expressing subline H460 MX20 was generated by selecting H460 cells in 20 nM mitoxantrone. Media in all cases was supplemented with 10% FBS and 1% penicillin-streptomycin. We explored 27 common ADC payloads, in two orthogonal, paired cell line sets-a drug selected and transfected set for each transporter--to identify substrates of the ABC transporters P-gp and ABCG2. Compounds were sourced from Levena Biopharma (San Diego, CA), Selleck Chem (Houston, TX), ChemieTek (Indianapolis, IN), or Microsource Discovery Systems (Gaylordsville, CT). Screening was performed as previously described. Briefly, cells were plated at a density of 500 cells/well in 1536 well plates with compounds added using a 1536-head pin tool (Kalypsys, San Diego CA). Cells were incubated with cytotoxic drugs and processed with CellTiter Glo reagent (Promega, Madison, WI) to determine viability after 48 hours. P-gp substrates were identified by comparing compound activity between paired sets of low-expressing (sensitive) and over-expressing (resistant) cell lines.

| Structure (SMILES) | Potency |
| --- | --- |
| CC[C@]1(O)CC2CN(CCc3c([nH]c4ccccc34)[C@@](C(=O)OC)(c3cc4c(cc3OC)N(C)[C@H]3[C@@](O)(C(=O)OC)[C@H](OC(C)=O)[C@]5(CC)C=CCN6CC[C@]43[C@@H]65)C2)C1 (stereo partly drawn) | 6.7 nM (active) |
| CC[C@H](C)[C@@H]([C@@H](CC(=O)N1CCC[C@H]1[C@H](OC)[C@@H](C)C(=O)N[C@@H](Cc1ccccc1)C(=O)O)OC)N(C)C(=O)[C@@H](NC(=O)[C@@H](NC)C(C)C)C(C)C (H-[NMeV]V[Dil][Dolaproine]F-OH) | 37.5 nM (active) |
| COC(=O)c1cc2c3c(cc(O)c2[nH]1)N(C(=O)c1cc2cc(OC)c(OC)c(OC)c2[nH]1)CC3CCl (stereo not drawn) | 0.6 nM (active) |
| CCc1c2c(nc3ccc(O)cc13)-c1cc3c(c(=O)n1C2)COC(=O)[C@]3(O)CC | 298 nM (active) |
| COc1cccc2c1C(=O)c1c(O)c3c(c(O)c1C2=O)C[C@@](O)(C(=O)CO)C[C@@H]3O[C@H]1C[C@H](N)[C@H](O)[C@H](C)O1 | 236 nM (active) |
| CC[C@H](C)[C@@H]([C@H](N)CC(=O)N1CCC[C@H]1[C@H](OC)[C@@H](C)C(=O)N[C@@H](Cc1ccccc1)c1nccs1)N(C)C(=O)[C@@H](NC(=O)[C@H](C(C)C)N(C)C)C(C)C | 0.0472 nM (active) |
| COc1ccc(C2=CN3C(=O)c4cc(OC)c(OCCCOc5cc6c(cc5OC)C(=O)N5C=C(c7ccc(N)cc7)C[C@@H]5C=N6)cc4N=C[C@H]3C2)cc1 | 59.4 nM (active) |
| Cc1nc(Nc2ncc(C(=O)Nc3c(C)cccc3Cl)s2)cc(N2CCN(CCO)CC2)n1 | 13300 nM (active) |
